# From PubChem
# Many of the other results were omitted from the sample, so hits are more common in it than they were.
# LmPK inh: blocks Leishmania mexicana pyruvate kinase activity. 0.37% of 290,000 active. purified LmPK, Kinase-Glo ATP luminescence, 1 h. Potency, µM (doses to about 57.5 µM), without a hit: top-dose activity change, negative = inhibition, actives largely listed as inhibitors. AID 1721; also: potency is read from the fitted curve at half-maximal effect; % is scaled to controls: 0 for no effect and ±100 for the full control effect
#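 0.1 nM LmPK, 0.5 mM PEP, 0.1 mM ADP; 50 mM imidazole pH 7.2, 7 mM MgCl2, 50 mM KCl; 1 h RT. Kinase-Glo luminescence readout, normalized to no-enzyme (full inhibition) and uninhibited wells.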
# TbPYK inhibitor: inhibitors of Trypanosoma brucei pyruvate kinase. TbPYK enzyme, Kinase-Glo Plus ATP luminescence, 45 min. Potency, µM (doses to about 76.8 µM), without a hit: at the top dose activity, negative = inhibition, actives largely listed as inhibitors. 0.12% of 410,000 active. AID 624173; also: potency is read from the fitted curve at half-maximal effect; % is scaled to controls: 0 for no effect and ±100 for the full control effect; nearly all actives have a fitted effect of over 50% in size
#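 Luminescent Kinase-Glo Plus end-point after 45 min room-temperature reaction of T. brucei pyruvate kinase started with 130 uM ADP (final). Buffer TEA 50 mM pH 7.2 with KCl, MgCl2, BSA, Tween-20; titration-based qHTS with fitted concentration-effect curves.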
# Giardia FBPA inh: Giardia lamblia aldolase inhibition. A8B2U2. Potency, µM (top dose mostly 59.6 µM), without a hit: at the highest dose activity, negative = inhibition, usual class: inhibitors. purified Giardia FBPA. AID 2451. 0.71% of 290,000 active; also: potency is read from the fitted curve at half-maximal effect; % is scaled to controls: 0 for no effect and ±100 for the full control effect; nearly all actives have a fitted effect of over 55% in size
# Target sequence (A8B2U2 whole entry, looked up): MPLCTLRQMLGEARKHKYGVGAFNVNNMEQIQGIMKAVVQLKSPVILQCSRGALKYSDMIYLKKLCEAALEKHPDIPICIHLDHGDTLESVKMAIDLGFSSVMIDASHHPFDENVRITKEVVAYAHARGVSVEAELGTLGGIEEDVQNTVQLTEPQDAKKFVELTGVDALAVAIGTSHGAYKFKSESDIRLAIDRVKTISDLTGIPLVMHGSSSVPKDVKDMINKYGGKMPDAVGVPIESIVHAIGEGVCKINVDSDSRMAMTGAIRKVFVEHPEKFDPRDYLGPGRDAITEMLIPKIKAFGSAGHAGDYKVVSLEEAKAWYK
#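 Giardia FBPA (40 nM reagent) was preincubated 10 min at RT with compound (up to 57.5 uM final), then substrate plus GAPDH/TPI/NAD/arsenate coupling system with diaphorase/resazurin was added; resorufin fluorescence (525/598 nm) was read after 20 min.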
# Sm TGR block: S. mansoni TGR enzyme inhibition. 3% of 360,000 active. purified TGR, DTNB reduction, TNB absorbance 405 nm. Q962Y6. Potency, µM (highest dose often 114 µM), without a hit: at the highest dose activity change, negative = inhibition, usual class: inhibitors; also: potency is read from the fitted curve at half-maximal effect; % is scaled to controls: 0 for no effect and ±100 for the full control effect; nearly all actives have a fitted effect of over 60% in size
#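 Kinetic colorimetric format: TGR-catalysed, NADPH-driven DTNB reduction monitored via TNB absorbance. Enzyme dispensed at 20 nM; compound exposure 15 min at room temperature before reaction start.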
# Shiga toxin inh: inhibitors of Shiga toxin in Vero cells. AID 2315. inhibition, % at 38.7 µM. 9.2% of 290,000 active. Vero cells, Shiga toxin protein synthesis inhibition reporter; in the data active = inhibition mostly above about 28%, no sharp cut-off; inactive = mostly below about 43%; also: 0% is about no effect
# CHX counter: affects cycloheximide protein synthesis inhibition readout, counter-screen; cell reporter, cycloheximide protein synthesis inhibition counterscreen; max response, %; 12% of 300,000 active; AID 2314; in the data active = max response mostly above about 13%, no sharp cut-off; inactive = mostly below about 14%; also: read at 38.3 µM for the half of the compounds with a filed dose; 0% is about no effect
# Starred values were filed as active, the others as inactive; u = inconclusive; x = not tested or not shown; [ ] = remark or other dose. Unless noted, calls follow the shape of the dose curve; as a rule, active = well fitted curve in the direction sought with a large enough effect; inconclusive = small, poorly fitted or top-dose-only effect, or another doubt; inactive = no such curve, though single readings can be large; an effect the other way counts as inactive or inconclusive.
SMILES,LmPK inh,TbPYK inhibitor,Giardia FBPA inh,Sm TGR block,Shiga toxin inh,CHX counter
Cc1c(Cl)ccc2c1NC(=O)C21NC(CCC(N)=O)[C@H]2C(=O)N(c3ccc(Cl)cc3)C(=O)[C@H]21 (stereo partly drawn),8.3%,-1.5%,-8.7%,35.5µM*,-8.7,-1.4
COc1ccc(C(=O)Nc2c(C(=O)c3ccccc3)oc3ccccc23)cc1,x,1.4%,x,2.5%,x,x
Cc1csc2ncc(C(=O)Nc3cccc(C(F)(F)F)c3)c(=O)n12,-2.7%,0.6%,0.7%,-0.8%,-1.4,8.0
COc1c(C(=O)Nc2nccs2)ccc2ccccc12,-4.6%,-6.1%,-7.2%,6.9%,93.3*,37.8*
Cc1cc(-c2n[nH]c(=S)n2/N=C/c2ccc(Br)s2)n[nH]1,-18.0%,1.12µM*,15.8%,-6.5%,-5.0,0.5
COc1ccc(NC(=O)C(NC(=O)c2ccc(=O)[nH]c2)c2ccccc2)cc1 (stereo not drawn),-1.7%,-18.3%,2.0%,-9.5%,-6.9,11.7
COc1ccc(/C=C/C2=CC(C)(C)NC(=S)N2)cc1OC,-1.2%[11.5 µM],-2.5%,4.3%,2.82µM*,-3.1,-3.3
CCOc1ccc(C(=O)NCCn2cc(SCC(=O)Nc3ccc4c(c3)OCCO4)c3ccccc32)cc1,x,-0.5%,x,0.7%,x,x
COc1ccc(-c2nnc3n2N=C(c2cc(OC)ccc2OC)CS3)c(OC)c1,x,x,2.7%,x,-6.7,5.3
O=C(Nc1ccccn1)C(=O)N1CCCCC1,5.1%,-2.9%,10.3%,5.0%,46.9*,21.6
COc1cc(NS(=O)(=O)c2ccc(NC(=S)NC(=O)/C=C/c3ccco3)cc2)ncn1,0.9%,-18.3%,6.2%,39.8µM*,-10.5,8.0
Cc1cc(C(=O)N/N=C/c2c(C)nn(-c3ccccc3)c2Cl)n[nH]1,0.3%,-3.9%,-7.4%,8.2%,49.0*,17.8*
CCC(Cc1ccccc1)OC(=O)c1ccccc1C(=O)O (stereo not drawn),x,5.0%,x,x,x,x
Cc1c(NC(=O)c2ccc(N3C(=O)C4C5C=CC(C5)C4C3=O)cc2)c(=O)n(-c2ccccc2)n1C (stereo not drawn),-4.0%,0.5%,0.3%,5.1%,-23.6,-3.1
Cn1cnc([N+](=O)[O-])c1Oc1cccc(O)c1,-5.8%,-2.6%,5.9%,31.6µM*,20.7,-4.7
CN(Cc1nc(CCc2ccccc2)no1)Cc1cccs1,3.7%,-8.7%,-1.5%,7.7%,25.2,15.7*
O=C(NCCOc1ccccc1F)c1cc(F)c(F)cc1Cl,6.7%,-4.4%,-1.8%,-3.6%,86.3*,36.4*
CN(Cc1ccc(F)cc1)Cc1nc(CCc2ccccc2)no1,-4.2%,-4.1%,2.3%,18.6%,-9.7,1.2
COc1ccc(CN(C(=O)Cn2nnc(-c3ccc(C)o3)n2)C(C(=O)NCC2CCCO2)c2ccco2)cc1 (stereo not drawn),2.5%,-2.1%,0.5%,2.8%,0.5,16.7*
CC(C)[C@]1(c2ccc(Cl)cc2)ON(c2ccccc2C(F)(F)F)C1=O,x,x,x,0.0%,x,x
Cc1ccc(Cn2c(CNC(=O)c3ccccc3Br)nc3cccnc32)cc1,x,4.0%,x,-3.3%,x,x
COc1ccc(C(c2oc(CO)cc(=O)c2O)c2oc(CO)cc(=O)c2O)cc1OC,-0.1%,3.6%,u,u,-1.5,-6.1
CC(=O)N1CCN(S(=O)(=O)c2cccc(C(=O)OCC(=O)NCc3ccccc3Cl)c2)CC1,x,-1.4%,x,x,x,x
O=C(NCCc1c[nH]c2ccccc12)c1cc([N+](=O)[O-])cc([N+](=O)[O-])c1,0.9%,3.1%,-0.6%,-2.5%,-2.7,1.5
CS(=O)(=O)Nc1cccc(C2=NN(S(=O)(=O)c3ccccc3)C(c3ccco3)C2)c1 (stereo not drawn),-1.7%,-27.6%,-14.5%,20µM*,36.7,16.4*
SMILES,LmPK inh,TbPYK inhibitor,Giardia FBPA inh,Sm TGR block,Shiga toxin inh,CHX counter
O=C(Oc1ccccc1/C=C\C(=O)c1cc2ccccc2o1)c1cccc(F)c1,-6.2%,-1.0%,-6.1%,2.5%,40.7*,37.4*
Cc1ccsc1/C=N/NC(=O)C(=O)NCC(C)C,-1.4%,-22.6%,-3.2%,0.0%,75.9*,41.3*
CCOc1ccc(NC(=O)c2nsc(Cl)c2Cl)cc1,-4.8%,2.0%,-1.6%,0.0%,94.2*,39.9*
COCCNC(=S)NNC(=O)CSCc1ccc(Cl)cc1Cl,4.2%,u,7.3%,-3.0%,42.6*,-2.7
COc1cc2c(cc1NC(=O)c1cccnc1)CCCC2,-2.0%,0.9%,-26.0%,u,22.9,19.9*
Cc1cc(C)n(-c2nc(NCC(C)O)c3c4c(sc3n2)COC(C)(C)C4)n1 (stereo not drawn),3.6%,-5.3%,-0.7%,8.1%,-5.1,-3.4
